Data from the supplement of paper PMC10849652.
Targets with a hit are over-represented here; the source holds about 7,900 in all. About 0.6% of all pairs of compound and target were hits. Unmarked numbers belong to inactive results.

Key:
Experiment in all cases: log2 fold change, soluble protein after heating vs DMSO (PISA); higher = thermal stabilisation; K562 cells, 10 uM, 30 min; active = over 0.2 and 3.5 SD of the protein, either way, in both replicates (recomputed)
IRAK-1-4 Inhibitor I = compound: C1COCCN1CCN2C3=CC=CC=C3N=C2NC(=O)C4=CC(=CC=C4)[N+](=O)[O-] [IRAK-1-4 Inhibitor I]
Method in brief: (§1)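 Aliquots of K562 cells (2×10^6 cells/mL) treated with 10 μM compound for 30 min were heated for 3 min over 48°C-58°C. After pooling and extraction in PBS with 0.5% NP-40 at 4°C, soluble protein from a 21,000xg, 90 min spin was quantified by TMTpro 16plex LC-MS/MS with channel sums equalised. Thermal stability is expressed against control samples, from duplicates, as a log2 fold change.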

ibrutinib = compound: C=CC(=O)N1CCC[C@@H](n2nc(-c3ccc(Oc4ccccc4)cc3)c3c(N)ncnc32)C1 [ibrutinib]
Method in brief: as §1

[1] = compound: CC(=O)c1cnc2ccc(-c3cc(Cl)c(O)c(Cl)c3)nc2c1N[C@H]1CC[C@H](CN(C)C)CC1
Method in brief: as §1

ralimetinib = compound: CC(C)(C)Cn1c(N)nc2ccc(-c3[nH]c(C(C)(C)C)nc3-c3ccc(F)cc3)nc21 [ralimetinib]
Method in brief: as §1

[2] = compound: CC(C)(O)CC(=O)NCCn1ccc2ncnc(Nc3ccc(Oc4cccc(C(F)(F)F)c4)c(Cl)c3)c21
Method in brief: as §1

[3] = compound: CC(C)C1=C2N=C(C=C(N2N=C1)NCC3=CC=CC=C3)NCCCCCCN
Method in brief: as §1

[4] = compound: CC(C)C[C@@H](C=O)NC(=O)[C@H](CC(C)C)NC(=O)[C@H](CC(C)C)NC(=O)OCc1ccccc1
Method in brief: as §1

pinometostat = compound: CC(C)N(C[C@H]1O[C@@H](n2cnc3c(N)ncnc32)[C@H](O)[C@@H]1O)[C@H]1C[C@@H](CCc2nc3cc(C(C)(C)C)ccc3[nH]2)C1 [pinometostat]
Method in brief: as §1

[5] = compound: CC1=C(C(CC(=O)N1)C2=CC=C(C=C2)C(F)(F)F)C(=O)NC3=C(C=C4C(=C3)C=NN4)F
Method in brief: as §1

[6] = compound: CC1=C(C2=C(C=C1)C(=O)C3=CC=CC=C3N2CCCN)C
Method in brief: as §1

[7] = compound: CC1=C(C=C(C=C1)NC(=O)C2=CC(=CC=C2)C(C)(C)C#N)NC3=CC4=C(C=C3)N=CN(C4=O)C
Method in brief: as §1

[8] = compound: CC1=C(C=C(C=C1)NC(=O)C2=CC(=CC=C2)N(C)C)NC(=O)C3=CC=C(C=C3)O
Method in brief: as §1

[9] = compound: CC1=CC=C(C=C1)SC2=C3C=C(SC3=CN=C2)C(=O)N
Method in brief: as §1

[10] = compound: CC1=NC(=CC=C1)C2=C(N=C(N2)C(C)(C)C)C3=CC4=NC=CN=C4C=C3
Method in brief: as §1

Nexturastat A = compound: CCCCN(Cc1ccc(C(=O)NO)cc1)C(=O)Nc1ccccc1 [Nexturastat A]
Method in brief: as §1

vemurafenib = compound: CCCS(=O)(=O)Nc1ccc(F)c(C(=O)c2c[nH]c3ncc(-c4ccc(Cl)cc4)cc23)c1F [vemurafenib]
Method in brief: as §1

[11] = compound: CCCS(=O)(=O)Nc1ccc(F)c(C(=O)c2c[nH]c3ncc(Cl)cc23)c1F
Method in brief: as §1

[12] = compound: CCCc1cc(C)[nH]c(=O)c1CNC(=O)c1cc(-c2ccnc(N3CCN(C)CC3)c2)cc2c1cnn2C(C)C
Method in brief: as §1

givinostat = compound: CCN(CC)Cc1ccc2cc(COC(=O)Nc3ccc(C(=O)NO)cc3)ccc2c1 [givinostat]
Method in brief: as §1

barasertib = compound: CCN(CCCOc1ccc2c(Nc3cc(CC(=O)Nc4cccc(F)c4)[nH]n3)ncnc2c1)CCOP(=O)(O)O [barasertib]
Method in brief: as §1

Chain of UniProt Q9GZY8 (Q9GZY8 whole entry, looked up): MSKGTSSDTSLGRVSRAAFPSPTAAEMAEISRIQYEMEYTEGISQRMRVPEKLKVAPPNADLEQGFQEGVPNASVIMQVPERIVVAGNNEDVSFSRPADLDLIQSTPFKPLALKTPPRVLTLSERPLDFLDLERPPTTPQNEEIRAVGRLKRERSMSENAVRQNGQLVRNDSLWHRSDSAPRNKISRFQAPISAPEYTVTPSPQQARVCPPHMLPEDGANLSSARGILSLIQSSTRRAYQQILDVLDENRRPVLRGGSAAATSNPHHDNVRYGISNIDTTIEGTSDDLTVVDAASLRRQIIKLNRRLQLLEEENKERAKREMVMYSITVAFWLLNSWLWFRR
Chain of UniProt P52333 (P52333 whole entry, looked up): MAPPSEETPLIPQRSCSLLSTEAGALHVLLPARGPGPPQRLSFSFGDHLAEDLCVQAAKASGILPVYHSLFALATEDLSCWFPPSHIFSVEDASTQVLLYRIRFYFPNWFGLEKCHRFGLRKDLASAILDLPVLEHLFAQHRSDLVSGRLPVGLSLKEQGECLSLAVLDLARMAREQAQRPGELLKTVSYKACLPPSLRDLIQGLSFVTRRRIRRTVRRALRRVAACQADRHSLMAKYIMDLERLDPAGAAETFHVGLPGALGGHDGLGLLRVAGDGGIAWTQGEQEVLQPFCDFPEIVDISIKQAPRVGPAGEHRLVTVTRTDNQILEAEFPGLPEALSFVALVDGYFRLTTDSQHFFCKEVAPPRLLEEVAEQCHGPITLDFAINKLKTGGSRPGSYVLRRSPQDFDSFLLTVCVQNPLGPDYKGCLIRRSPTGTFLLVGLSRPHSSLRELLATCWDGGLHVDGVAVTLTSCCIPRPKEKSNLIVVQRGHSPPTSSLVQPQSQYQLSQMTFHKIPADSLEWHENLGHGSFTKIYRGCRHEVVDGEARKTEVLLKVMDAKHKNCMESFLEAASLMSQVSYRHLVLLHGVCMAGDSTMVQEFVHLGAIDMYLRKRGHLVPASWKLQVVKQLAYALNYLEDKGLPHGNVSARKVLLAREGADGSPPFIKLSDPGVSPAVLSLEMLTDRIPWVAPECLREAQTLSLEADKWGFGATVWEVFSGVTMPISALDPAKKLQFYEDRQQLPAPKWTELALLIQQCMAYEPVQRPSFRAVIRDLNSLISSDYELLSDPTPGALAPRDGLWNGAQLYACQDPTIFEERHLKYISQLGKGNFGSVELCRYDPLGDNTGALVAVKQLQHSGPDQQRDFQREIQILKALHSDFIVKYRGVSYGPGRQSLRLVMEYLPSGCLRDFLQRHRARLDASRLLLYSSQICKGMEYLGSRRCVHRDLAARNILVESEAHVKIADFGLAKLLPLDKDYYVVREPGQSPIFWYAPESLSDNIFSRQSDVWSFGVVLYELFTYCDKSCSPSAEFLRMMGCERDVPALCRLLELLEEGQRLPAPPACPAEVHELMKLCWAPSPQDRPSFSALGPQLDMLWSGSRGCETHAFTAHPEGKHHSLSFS
Chain of UniProt Q6P9B6 (Q6P9B6 whole entry, looked up): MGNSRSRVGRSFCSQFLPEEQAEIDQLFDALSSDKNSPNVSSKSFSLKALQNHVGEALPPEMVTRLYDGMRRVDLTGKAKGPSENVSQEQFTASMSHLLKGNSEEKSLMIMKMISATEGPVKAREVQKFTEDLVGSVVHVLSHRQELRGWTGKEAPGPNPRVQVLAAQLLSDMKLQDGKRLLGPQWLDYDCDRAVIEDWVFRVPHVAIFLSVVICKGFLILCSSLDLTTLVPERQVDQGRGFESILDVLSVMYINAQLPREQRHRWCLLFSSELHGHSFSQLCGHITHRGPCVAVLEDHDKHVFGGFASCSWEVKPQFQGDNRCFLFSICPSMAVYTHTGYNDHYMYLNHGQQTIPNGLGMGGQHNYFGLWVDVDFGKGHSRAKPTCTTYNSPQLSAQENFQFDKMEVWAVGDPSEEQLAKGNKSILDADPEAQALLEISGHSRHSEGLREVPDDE
Chain of UniProt Q08334 (Q08334 whole entry, looked up): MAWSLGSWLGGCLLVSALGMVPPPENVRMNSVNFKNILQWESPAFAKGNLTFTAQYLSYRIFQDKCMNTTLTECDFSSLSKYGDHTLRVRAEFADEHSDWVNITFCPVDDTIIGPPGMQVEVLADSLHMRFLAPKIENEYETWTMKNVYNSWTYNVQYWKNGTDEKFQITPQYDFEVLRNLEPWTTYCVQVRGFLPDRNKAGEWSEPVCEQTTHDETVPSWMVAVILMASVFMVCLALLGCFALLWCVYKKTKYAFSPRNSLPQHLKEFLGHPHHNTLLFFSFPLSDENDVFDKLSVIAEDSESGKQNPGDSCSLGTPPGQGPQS
Chain of UniProt P52294 (P52294 whole entry, looked up): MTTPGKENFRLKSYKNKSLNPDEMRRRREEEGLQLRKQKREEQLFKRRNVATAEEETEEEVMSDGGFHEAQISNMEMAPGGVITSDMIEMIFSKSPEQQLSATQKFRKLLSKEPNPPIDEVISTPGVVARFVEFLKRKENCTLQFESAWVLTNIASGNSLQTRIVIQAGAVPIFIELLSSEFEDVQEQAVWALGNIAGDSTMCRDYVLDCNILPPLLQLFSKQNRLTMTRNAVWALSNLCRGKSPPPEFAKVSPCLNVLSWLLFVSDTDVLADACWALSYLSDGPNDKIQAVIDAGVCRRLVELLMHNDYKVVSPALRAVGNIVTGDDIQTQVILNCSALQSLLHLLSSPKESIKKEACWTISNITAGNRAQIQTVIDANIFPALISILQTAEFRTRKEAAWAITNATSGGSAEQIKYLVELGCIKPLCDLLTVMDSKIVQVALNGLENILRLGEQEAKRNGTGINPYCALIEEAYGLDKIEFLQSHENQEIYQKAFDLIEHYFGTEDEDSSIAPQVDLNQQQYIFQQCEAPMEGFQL
Chain of UniProt P07948 (P07948 whole entry, looked up): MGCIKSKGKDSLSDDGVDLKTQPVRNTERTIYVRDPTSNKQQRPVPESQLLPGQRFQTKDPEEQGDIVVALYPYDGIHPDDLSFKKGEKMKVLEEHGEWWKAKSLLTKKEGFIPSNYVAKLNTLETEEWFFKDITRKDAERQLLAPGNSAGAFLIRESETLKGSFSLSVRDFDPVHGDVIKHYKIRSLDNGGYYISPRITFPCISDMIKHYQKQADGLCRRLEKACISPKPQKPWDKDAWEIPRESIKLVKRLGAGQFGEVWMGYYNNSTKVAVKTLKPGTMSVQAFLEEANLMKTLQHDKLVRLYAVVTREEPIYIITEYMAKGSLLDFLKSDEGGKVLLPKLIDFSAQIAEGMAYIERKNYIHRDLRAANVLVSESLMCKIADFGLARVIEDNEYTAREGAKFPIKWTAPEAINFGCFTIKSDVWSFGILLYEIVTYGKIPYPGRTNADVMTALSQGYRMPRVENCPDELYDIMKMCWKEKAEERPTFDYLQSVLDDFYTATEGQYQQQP
Chain of UniProt Q9NVC6 (Q9NVC6 whole entry, looked up): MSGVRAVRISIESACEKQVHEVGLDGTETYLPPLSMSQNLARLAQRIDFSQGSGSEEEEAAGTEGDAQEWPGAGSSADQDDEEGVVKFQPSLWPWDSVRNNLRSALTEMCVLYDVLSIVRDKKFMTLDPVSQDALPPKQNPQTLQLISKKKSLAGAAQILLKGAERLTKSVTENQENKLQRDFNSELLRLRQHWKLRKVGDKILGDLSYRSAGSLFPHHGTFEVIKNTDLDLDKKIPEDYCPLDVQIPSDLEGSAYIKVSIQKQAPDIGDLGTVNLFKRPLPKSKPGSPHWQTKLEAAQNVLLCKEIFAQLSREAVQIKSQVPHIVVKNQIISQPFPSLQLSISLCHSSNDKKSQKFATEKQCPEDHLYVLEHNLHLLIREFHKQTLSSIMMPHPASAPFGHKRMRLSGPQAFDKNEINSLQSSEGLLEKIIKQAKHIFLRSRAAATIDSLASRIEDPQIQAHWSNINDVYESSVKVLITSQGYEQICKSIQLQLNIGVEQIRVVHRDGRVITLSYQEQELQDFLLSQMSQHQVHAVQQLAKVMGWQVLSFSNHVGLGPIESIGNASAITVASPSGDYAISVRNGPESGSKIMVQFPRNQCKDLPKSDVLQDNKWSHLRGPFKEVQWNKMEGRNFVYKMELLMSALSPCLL
Chain of UniProt P51884 (P51884 whole entry, looked up): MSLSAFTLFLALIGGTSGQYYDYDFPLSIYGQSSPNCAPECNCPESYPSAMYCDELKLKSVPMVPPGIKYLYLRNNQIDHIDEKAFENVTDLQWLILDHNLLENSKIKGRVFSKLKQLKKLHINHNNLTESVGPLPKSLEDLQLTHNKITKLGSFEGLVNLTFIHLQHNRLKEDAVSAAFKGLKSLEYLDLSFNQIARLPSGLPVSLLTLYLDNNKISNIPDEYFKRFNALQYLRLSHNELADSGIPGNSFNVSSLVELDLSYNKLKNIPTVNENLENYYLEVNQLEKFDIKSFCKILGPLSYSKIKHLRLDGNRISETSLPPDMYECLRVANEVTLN
Chain of UniProt O95279 (O95279 whole entry, looked up): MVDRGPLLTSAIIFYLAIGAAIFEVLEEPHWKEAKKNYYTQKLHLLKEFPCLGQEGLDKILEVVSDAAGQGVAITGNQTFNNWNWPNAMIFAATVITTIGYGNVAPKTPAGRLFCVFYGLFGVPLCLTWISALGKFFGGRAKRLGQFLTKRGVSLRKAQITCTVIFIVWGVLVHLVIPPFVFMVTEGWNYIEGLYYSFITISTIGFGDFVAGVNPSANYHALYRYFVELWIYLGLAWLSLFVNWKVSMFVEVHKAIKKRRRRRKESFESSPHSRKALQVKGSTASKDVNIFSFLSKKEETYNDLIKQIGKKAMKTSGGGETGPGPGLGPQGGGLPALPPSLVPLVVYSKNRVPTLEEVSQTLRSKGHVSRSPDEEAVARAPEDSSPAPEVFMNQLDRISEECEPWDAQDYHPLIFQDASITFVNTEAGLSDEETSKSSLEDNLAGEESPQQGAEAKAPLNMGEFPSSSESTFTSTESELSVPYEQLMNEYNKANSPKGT

Target	log2 fold change (IRAK-1-4 Inhibitor I)	log2 fold change (ibrutinib)	log2 fold change [1]	log2 fold change (ralimetinib)	log2 fold change [2]	log2 fold change [3]	log2 fold change [4]	log2 fold change (pinometostat)	log2 fold change [5]	log2 fold change [6]	log2 fold change [7]	log2 fold change [8]	log2 fold change [9]	log2 fold change [10]	log2 fold change (Nexturastat A)	log2 fold change (vemurafenib)	log2 fold change [11]	log2 fold change [12]	log2 fold change (givinostat)	log2 fold change (barasertib)
KPNA1 (UniProt P52294)	-0.046	-0.073	0.062	0.089	-0.022	0.084	0.123	0.071	-0.05	-0.26 (active)	-0.034	-0.056	-0.021	-0.041	0.084	0.035	0.026	0.034	0.086	0.012
MBLAC1 (UniProt A4D2B0)	0.371	-0.03	0.001	-0.074	–	0.126	-0.011	-0.163	–	–	–	0.079	-0.093	-0.098	–	0.029	-0.008	0.059	-0.04	-0.016
MED12 isoform 2 (UniProt Q93074)	-0.057	-0.098	-0.747 (active)	-0.05	-0.024	-0.291	-0.005	0.251	-0.053	-0.04	0.034	-0.202	-0.015	-0.09	0.012	–	0.071	0.023	0.106	-0.135
IL10RB (UniProt Q08334)	0.027	0.079	0.09	–	-0.09	0.063	–	0.04	-0.055	-0.089	0.19	–	-0.012	-0.17	0.082	-0.004	0.018	–	0.088	0.063
MEAK7 (UniProt Q6P9B6)	0.015	-0.041	-0.093	0.078	-0.018	-0.2	0.079	0.037	-0.004	0.033	0.081	0.053	-0.005	0.015	-0.006	0.012	0.067	-0.055	0.085	0.025
MED17 (UniProt Q9NVC6)	-0.076	–	-0.371 (active)	0.12	-0.022	-0.209	0.119	0.124	-0.056	0.182	0.042	-0.03	-0.186	0.005	0.052	0.071	-0.168	0.025	-0.014	–
LRFN1 (UniProt Q9P244)	0.105	-0.018	–	-0.009	0.073	0.107	0.061	0.029	–	0.008	0.052	0.076	0.02	-0.101	0.241	-0.031	0.054	–	-0.025	0.037
LRBA, A0A494BZW2	0.02	0.018	-0.009	0.01	0	-0.436	0.041	0.076	0.006	-0.237	-0.082	0.06	-0.048	0.078	-0.264	–	0.272	0.038	0.264	0.026
KIF3B (UniProt O15066)	0.06	-0.029	0.016	-0.048	0.018	-0.021	0.068	0.033	–	-0.008	-0.082	0.05	-0.022	-0.042	0.097	0.018	0.017	-0.019	0.067	-0.062
MCM10 (UniProt Q7L590)	0.096	0.018	–	–	-0.115	0.015	–	-0.108	0.07	-0.037	0.209	–	0.166	0.155	0.028	-0.016	0.217	-0.037	-0.065	-0.012
LYN isoform 2 (UniProt P07948)	0.04	–	-0.246	–	0.002	-0.078	–	0.147	-0.113	–	0.056	–	-0.079	-0.079	0.376	0.095	-0.296	–	-0.168	–
MIEF1 (UniProt Q9NQG6)	0.056	-0.003	-0.016	-0.07	-0.183	-0.247	-0.034	-0.038	-0.085	0.112	0.054	0.009	0.023	0.13	-0.067	-0.02	0.019	0.008	-0.044	0.015
JAK3 (UniProt P52333)	-0.01	-0.052	–	-0.184	-0.045	0.072	-0.043	-0.082	0.009	-0.089	-0.002	-0.056	0.066	0.099	-0.478 (active)	-0.032	-0.029	0.016	-0.16	0.016
LUM (UniProt P51884)	-0.038	–	0.078	-0.054	0.263	0.124	0.023	-0.068	-0.151	-0.256	-0.011	0.403	0.042	0.061	-0.008	0.069	-0.266	–	-0.108	–
KCNK5 (UniProt O95279)	-0.033	0.019	–	–	-0.209	-2.03 (active)	–	0	–	–	-0.114	–	0.195	0.084	0.106	–	0.1	0.157	-0.319	0.097
MFF (UniProt Q9GZY8)	0.038	0.025	-0.228	0.018	0.002	-0.074	0.048	-0.012	0.124	-0.042	-0.036	0.002	0.039	0.02	0.006	-0.013	0.018	-0.117	0.033	0.036
MED7 (UniProt O43513)	0.042	0.042	0.001	0.113	0.022	-0.078	-0.068	0.113	0.403 (active)	0.119	0.049	-0.023	-0.009	0.015	0.212	-0.021	-0.093	–	-0.008	-0.149
